The record followed here is PubChem BioAssay (NCATS).

Each structure is given as a SMILES string. Results filed as inconclusive are left out. Where a call stands in place of a potency, no number is given. Activity calls are given as the source filed them. Calls follow the shape of the dose curve; as a rule, active = well fitted curve in the direction sought with a large enough effect; inconclusive = small, poorly fitted or top-dose-only effect, or another doubt; inactive = no such curve, though single readings can be large; an effect the other way counts as inactive or inconclusive.

The target of assay [1] is Aldehyde dehydrogenase, mitochondrial (Homo sapiens) (UniProt P05091). Briefly: qHTS for Inhibitors of the Aldehyde Dehydrogenase Family (ALDH2) Primary screen (AID 2061308). Also: nearly all actives have a fitted effect of over 55% in size.
Assay [2] addresses Retinaldehyde dehydrogenase 3 (Homo sapiens) (UniProt P47895). Briefly: qHTS for Inhibitors of the Aldehyde Dehydrogenase Family (ALDH1A3) Primary screen (AID 2061315). (In qHTS, concentration-response curves come from the screen itself.)

Turning to `Cc1cc(NS(=O)(=O)c2ccc(NC(=O)C(C)(C)c3ccc(Cl)c(Cl)c3)cc2)no1`, the Potency entry in assay [1] and in assay [2] was “inactive” each time.
`O=C1CCCC2=C1C(c1cccc(C(F)(F)F)c1)N=C(Nc1nc3ccccc3o1)N2` (centres undefined): the Potency entry in assay [1] and in assay [2] was “inactive” each time.
Take `COc1cc(C(=O)Nc2nc(-c3ccccc3)cs2)ccc1NS(=O)(=O)c1ccc(C)cc1`: the Potency result in assay [1] and in assay [2] was “inactive” each time.
Consider `CCNC(=O)C1CCN(C(=O)C(C)(C)NC(=O)Nc2ccccc2Cl)CC1`, for which the Potency entry in assay [1] and in assay [2] was “inactive” throughout.
For the molecule `O=C(CN1C(=O)N/C(=C\c2cccn2-c2cccc(C(=O)O)c2)C1=O)Nc1ccccc1F`, the Potency result in assay [1] and in assay [2] was “inactive” each time.
`O=C(OCC#CCSc1nnc(-c2cccc3ccccc23)o1)c1ccc(OC(F)F)cc1`: the Potency entry in assay [1] and in assay [2] was “inactive” throughout.
Turning to `O=C1CCC2=C1C1(CCCC1)N=C(Nc1nc3ccccc3o1)N2`, the Potency result in assay [1] and in assay [2] was “inactive” throughout.
As to `COc1ccc(COc2ccc(-c3nc4ccccc4[nH]3)cc2)cc1OC`, the Potency result in assay [1] and in assay [2] was “inactive” throughout.
Regarding `O=C(Nc1nnc(-c2ccco2)o1)c1ccc(C(F)(F)F)cc1`, the Potency result in assay [1] and in assay [2] was “inactive” in each case.
Turning to `O=C(Nc1ccc(F)nc1)Nc1nnc(-c2ccncc2)s1`, the Potency entry in assay [1] and in assay [2] was “inactive” each time.
As to `CC(=O)Nc1nc(C)c(-c2nc(N3CCCC(O)C3)no2)s1` (centres undefined), the Potency entry in assay [1] and in assay [2] was “inactive” each time.
For the molecule `Cc1ccnc(NC(=O)N2CCN(c3cccc(C(F)(F)F)c3)CC2)c1`, the Potency result in assay [1] and in assay [2] was “inactive” each time.
On to `COc1ccc(C2Nc3ccccc3C(=O)N2Cc2ccccn2)cc1COc1c(C)cccc1C` (centres undefined), for which the Potency entry in assay [1] and in assay [2] was “inactive” throughout.
Regarding `CS(=O)(=O)/C=C/c1nc(Nc2cc(F)cc(F)c2)c2ncn(CC(F)F)c2n1`, the Potency result in assay [1] and in assay [2] was “inactive” each time.
Take `O=c1c2ccccc2nc2sc(Nc3cccc(N4CCN5CCCCC5C4)c3)nn12` (centres undefined): the Potency entry in assay [1] and in assay [2] was “inactive” throughout.
As for `Cc1ccc(OCCn2c(CCNC(=O)c3ccc(Cl)cc3)nc3ccccc32)cc1`, the Potency entry in assay [1] and in assay [2] was “inactive” throughout.
In the case of `COc1cc(O)c(C(CC(=O)N2CCCCC2)c2ccc3c(c2)OCO3)c(OC)c1` (centres undefined), the Potency entry in assay [1] and in assay [2] was “inactive” throughout.
Regarding `Cc1ccc(OCCn2c(CCNC(=O)c3ccc(C)cc3)nc3ccccc32)cc1`, the Potency entry in assay [1] and in assay [2] was “inactive” in each case.
Take `O=C1N/C(=C\c2ccco2)C(=O)N1Cc1ccc(F)cc1`: the Potency entry in assay [1] and in assay [2] was “inactive” each time.
With `c1cncc(CNc2ccnc(-c3ccc4c(c3)OCO4)n2)c1`, the Potency result in assay [1] and in assay [2] was “inactive” each time.
Consider `COc1ccc2c(c1)N1C(=O)C[C@@]34C=CC[N@+]5([O-])CC[C@H]2[C@H](CC3)[C@@]145`, for which the Potency entry in assay [1] and in assay [2] was “inactive” each time.
In the case of `CC(=O)Nc1cccc(S(=O)(=O)N2CCN(S(=O)(=O)c3c(F)cccc3F)CC2)c1`, the Potency result in assay [1] and in assay [2] was “inactive” in each case.
Consider `N#Cc1ccc(-c2ccc(NC(=O)c3cccs3)cn2)cc1`, for which the Potency entry in assay [1] and in assay [2] was “inactive” each time.
As to `O=c1c2ccccc2nc2sc(Nc3cccc(Br)c3)nn12`, the Potency entry in assay [1] and in assay [2] was “inactive” in each case.
On to `N=c1c2c(ccn1-c1ccccc1)Oc1ccc3ccccc3c1C2c1ccccc1` (centres undefined), for which the Potency entry in assay [1] and in assay [2] was “inactive” throughout.
Regarding `CCn1c(-c2nonc2N)nc2c(C#CCO)ncc(OCCCN)c21`, the Potency entry in assay [1] and in assay [2] was “inactive” throughout.
For `CCCn1c(-c2ccc(F)cc2)nc2c(NCCN(C)C)nc(C)nc21`, the Potency entry in assay [1] and in assay [2] was “inactive” each time.
For `CC(OC(=O)c1ccc(S(C)(=O)=O)c([N+](=O)[O-])c1)C(=O)NC1C2CC3CC(C2)CC1C3` (centres undefined), the Potency result in assay [1] and in assay [2] was “inactive” throughout.
As for `Cc1nc(N2CCOCC2)c2nc(-c3ccccc3)n(CC3CCN(C)CC3)c2n1`, the Potency result in assay [1] and in assay [2] was “inactive” throughout.
As to `CC(=O)C1=C(O)C2c3c[nH]c4cccc(c34)CC2C(C)(C)N(C)C1=O` (centres undefined), the Potency entry in assay [1] and in assay [2] was “inactive” each time.
As for `O=C1CC(c2ccccc2)CC2=C1C1(CCCCC1)N=C(Nc1nc3ccccc3o1)N2` (centres undefined), the Potency entry in assay [1] and in assay [2] was “inactive” throughout.
Regarding `CCCCn1cnc2cc(C(=O)N3CCCCC3)ccc21`, the Potency entry in assay [1] and in assay [2] was “inactive” in each case.
